Compound activity: PubChem, several laboratories
tim23-1 inh: growth inhibitors of tim23-1 mutant yeast, primary screen, luminescence, uHTS; inhibition, % at 20 µM; S. cerevisiae tim23-1 growth, BacTiter-Glo luminescence, 24 h; 330,000 tested, 1.3% active;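 active = growth inhibition of the mutant yeast at or above 50%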;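 note: temperature-sensitive mutant grown at 25 °C; plate controls were DMSO-treated mutant yeast for no effect and medium wells lacking yeast for full effect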
NLRP3 yeast inh: NALP3 inflammasome inhibitors in reconstituted yeast, primary screen, luminescence, uHTS | Yeast reconstituted NLRP3/ASC/caspase-1, beta-gal luminescence, 24 h | inhibition, % at 10 µM | 330,000 tested, 0.39% active | AID 2825, 2010;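 active = inhibition of 50% or more; inactive = inhibition below 50%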;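 note: plate controls were induced DMSO wells for no effect and uninduced yeast grown without galactose for full effect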
tim10-1 inh: growth inhibitors of tim10-1 mutant yeast, primary screen, luminescence, uHTS | S. cerevisiae tim10-1 ts strain growth, BacTiter-Glo, 24 h | inhibition, % at 20 µM | 330,000 tested, 2.2% active;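 active = inhibition of at least 40%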;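 note: mutant grown at 25 °C; 0% = DMSO wells with yeast and 100% = wells holding no yeast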
TIM10 inh: growth inhibitors of isogenic TIM10 control yeast, primary screen, counter-screen for tim10-1 yeast inhibitor project, luminescence, uHTS | S. cerevisiae TIM10 strain growth, BacTiter-Glo luminescence, 24 h | inhibition, % at 10 µM | 330,000 tested, 1.4% active;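 active = inhibition of 40% or more at the single tested concentration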;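 note: wild-type TIM10 isogenic control strain grown at permissive 25 °C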
PfHsp90 yeast 2: growth inhibition of PfHsp90-expressing yeast, primary screen, antimalarial PfHsp90 inhibitor project, S. cerevisiae, BacTiter-Glo luminescence, single point, set 2 | inhibition, % at 9.4 µM | BacTiter-Glo ATP, 48 h; yeast lacking PDR1 and PDR3 efflux regulators | AID 504621, 2011 | 310,000 tested, 0.32% active;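 active = every replicate shows inhibition above about 80%, whatever the replicate mean, limit read from the data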;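 note: 0% = DMSO neutral controls and 100% = 20 µM radicicol positive controls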
tim10-1 confirm: growth inhibitors of tim10-1 mutant yeast, confirmation, single concentration, luminescence, S. cerevisiae | S. cerevisiae tim10-1 ts strain growth, BacTiter-Glo, 24 h | 7,400 tested, 56% active | shares compounds with tim10-1 inh | inhibition, % at 20 µM | AID 463213, 2010;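 active = inhibition of yeast growth at or above a set limit in either of two repeat tests at 20 µM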;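 note: tim10-1 mutant grown at permissive 25 °C to find synthetic lethal compounds; 0% = DMSO yeast wells and 100% = medium wells without yeast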
tim10 confirm: growth inhibitors of wild-type TIM10 yeast, confirmation, counter-screen for tim10-1 synthetic lethality project, single concentration, luminescence, S. cerevisiae. S. cerevisiae tim10 strain growth, BacTiter-Glo luminescence, 24 h. shares compounds with TIM10 inh. inhibition, % at 10 µM. 4,600 tested, 63% active. AID 463215, 2010;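 active = inhibition of yeast growth at or above a set limit in either of two replicates at 10 µM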;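 note: this counterscreen used the strain with wild-type TIM10; 0% = yeast with DMSO and 100% = medium wells lacking yeast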
tim23-1 confirm: tim23-1 mutant yeast growth inhibitors, confirmation, luminescence, single concentration; shares compounds with tim23-1 inh; S. cerevisiae tim23-1 growth, BacTiter-Glo luminescence, 24 h; inhibition, % at 20 µM; AID 463218, 2010; 4,400 tested, 83% active;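 active = inhibition above about 39% in either of two replicate wells at 20 µM, limit read from the data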;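 note: temperature-sensitive tim23-1 mutant grown at 25 °C; 0% = DMSO wells with yeast and 100% = medium wells without yeast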
* hit, by the source's call; nt = no result shown. Rows were chosen to be rich in hits. Some 3.7% of all compounds tested hit in one or more screens of this group.

SMILES	tim23-1 inh	NLRP3 yeast inh	tim10-1 inh	TIM10 inh	PfHsp90 yeast 2	tim10-1 confirm	tim23-1 confirm	others
COc1ccc(NCc2nc3ccccc3n2CCOc2ccccc2)cc1	77*	28	49*	14	-20	40*	81*
CC1CCCC(C)N1C(=O)c1cccc2c1-c1ccccc1/C2=N/O (stereo not drawn)	50*	14	42*	26	-3	39*	44*
c1ccc(Nc2ncnc3sc4c(c23)CCC4)cc1	20	33	24	-25	-10	nt	nt
Cc1[nH]n(-c2ccccc2)c(=O)c1Sc1ccc(Cl)cc1	21	-16	13	19	-8	nt	nt
Cc1ccc2cc(C=C(C#N)C#N)c(N3CCCCC3)nc2c1	75*	3	55*	45*	-11	45*	73*	tim10 confirm=25
Cc1ccc(C=C2C(Cl)=C(Cl)C(Cl)=C2Cl)cc1	74*	-7	64*	64*	nt	78*	53*	tim10 confirm=78*
Cc1nc(N2CCN(C(=O)c3ccco3)CC2)nc2c1C(=O)CCC2	11	11	15	-6	7	nt	nt
OCC[C@@H]1NCc2cc(CO)cc(-c3ccccc3)c21	nt	nt	nt	nt	-3	nt	nt
CC(=O)Nc1ccc(OCC(=O)N2CCC(Cc3ccccc3)CC2)cc1	18	-3	23	13	-4	nt	nt
CCCn1nnnc1NCc1ccc(C(C)C)cc1	31	13	10	16	-13	nt	nt
Cc1cccc(N=N/C(=C\O)C(=O)c2ccc(Br)cc2)c1	64*	13	57*	36	-79	52*	44*
Cc1ccc(Nc2nc(-c3c(C)nc4ccccn34)cs2)cc1	54*	20	51*	58*	-16	32*	43*	tim10 confirm=58*
O=C(CN1C(=O)NC2(CCc3ccccc32)C1=O)c1ccc(F)cc1 (stereo not drawn)	-20	11	-3	-6	-3	nt	nt
COc1ccc(C(=O)Nc2ccccc2C(=O)N/N=C/c2ccco2)cc1	72*	3	67*	47*	42	68*	72*	tim10 confirm=43*
CC1(C)C(CSc2nc3ccccc3[nH]2)C1(Cl)Cl (stereo not drawn)	57*	30	45*	35	-4	25	60*
COc1ccc2c(c1)c(C(=O)O)c(C)n2-c1ccc(Cl)cc1	33	-7	20	26	-2	nt	nt
COc1ccc(C(=O)N/N=C/c2c[nH]c3ccccc23)cc1	11	17	-27	5	-1	nt	nt
Cc1ccc(NC(=S)Nc2ccc(OC(F)F)c(Cl)c2)cc1Cl	nt	nt	nt	nt	8	nt	nt
CCCCC(CC)CO (stereo not drawn)	11	12	3	5	9	nt	nt
CCOC(=O)C1=C(C)Nc2nc(SCC)nn2C1c1ccc(OC)cc1 (stereo not drawn)	-10	8	15	12	-10	nt	nt
CCCn1c(SCC(=O)Nc2ccccc2C(=O)OC)nc2c1c(=O)n(C)c(=O)n2C	31	15	60*	46*	4	45*	nt	tim10 confirm=46*
C=CCN1c2ccccc2C(=O)CS1(=O)=O	15	5	9	1	-21	nt	nt
N/C(=N\OC(=O)Oc1ccccc1)c1ccc([N+](=O)[O-])cc1	14	5	14	-16	17	nt	nt
O=C(c1ccc2c(c1)OCCO2)C1CCN(S(=O)(=O)c2ccc(F)cc2)CC1	57*	19	43*	50*	-6	42*	47*	tim10 confirm=40*
S=c1nc(-c2ccc(Br)cc2)oc2c1CCCC2	3	3	35	26	-4	nt	nt
O=C(Nc1ccc(Cl)cc1)C(Cl)C(=O)c1ccccc1 (stereo not drawn)	70*	-3	55*	59*	71	56*	76*	tim10 confirm=81*
